# Data published in PMC4336329 (PLoS ONE, 2015).
# Out of some 310,000 compounds screened, about 14,000 (4.5%) showed an effect of 50% or more. Effects have a minus sign here. The sample as a whole holds a higher share of strong results than the screen did.
# Target: human ether-à-go-go-related gene (hERG) potassium channel (human, UniProt Q12809)
# Experiment: primary screen, population patch clamp on CHO cells stably expressing hERG; higher = less effect of the substance
# 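Also: peak tail current of the secondary pulse compared with the same well before compound.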
# Sequence of human ether-à-go-go-related gene (hERG) potassium channel (Q12809 whole entry, looked up): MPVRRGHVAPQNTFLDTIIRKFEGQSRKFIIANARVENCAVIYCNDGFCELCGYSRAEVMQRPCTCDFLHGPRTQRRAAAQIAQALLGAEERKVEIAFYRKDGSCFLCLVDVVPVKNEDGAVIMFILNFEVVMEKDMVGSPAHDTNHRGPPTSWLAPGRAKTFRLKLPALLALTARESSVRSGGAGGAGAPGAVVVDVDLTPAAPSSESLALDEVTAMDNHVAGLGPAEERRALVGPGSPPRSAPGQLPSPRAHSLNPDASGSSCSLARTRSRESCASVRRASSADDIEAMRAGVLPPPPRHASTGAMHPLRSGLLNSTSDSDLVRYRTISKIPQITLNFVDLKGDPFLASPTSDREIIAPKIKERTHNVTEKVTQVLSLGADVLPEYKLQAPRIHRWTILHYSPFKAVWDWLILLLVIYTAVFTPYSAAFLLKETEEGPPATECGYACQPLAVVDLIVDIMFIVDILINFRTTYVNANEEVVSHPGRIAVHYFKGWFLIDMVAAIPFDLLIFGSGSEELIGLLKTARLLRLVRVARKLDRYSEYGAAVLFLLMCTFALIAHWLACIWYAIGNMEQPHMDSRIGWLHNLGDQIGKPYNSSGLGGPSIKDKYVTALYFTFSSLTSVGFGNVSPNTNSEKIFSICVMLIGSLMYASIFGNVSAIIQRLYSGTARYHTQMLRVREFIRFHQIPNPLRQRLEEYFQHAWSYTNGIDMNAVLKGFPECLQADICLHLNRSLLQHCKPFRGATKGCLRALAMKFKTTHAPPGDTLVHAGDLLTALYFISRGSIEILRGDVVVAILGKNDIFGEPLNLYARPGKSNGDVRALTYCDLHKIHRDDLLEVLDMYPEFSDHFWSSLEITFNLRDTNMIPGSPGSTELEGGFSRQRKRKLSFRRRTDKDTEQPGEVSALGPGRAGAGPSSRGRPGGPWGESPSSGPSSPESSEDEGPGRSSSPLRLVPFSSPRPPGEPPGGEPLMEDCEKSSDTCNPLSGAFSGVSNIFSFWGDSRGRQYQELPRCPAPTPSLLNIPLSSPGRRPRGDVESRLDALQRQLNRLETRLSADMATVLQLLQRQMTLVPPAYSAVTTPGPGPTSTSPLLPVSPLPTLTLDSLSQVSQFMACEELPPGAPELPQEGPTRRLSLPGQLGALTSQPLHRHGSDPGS
row,SMILES,"hERG current change (%, negative = inhibition) at 10uM [%]"
1,COc1ccc(NC2C=CS(=O)(=O)C2)cc1 (stereo not shown),0.937
2,CN(CCNC(=O)c1cc2c(-c3ccccc3F)nn(C)c2s1)C1CCCCC1,-50.8
3,Cc1c(C(=O)NCCSCc2ccc(F)cc2)cnn1-c1ccc(Cl)cc1,-34.6
4,CC1CCCCN1CCCNc1ccc(C(CC(N)=O)NC(=O)Cc2cccc3ccccc23)cc1[N+](=O)[O-] (stereo not shown),-14.6
5,CCc1ccc(C(=O)NNC(=O)CCN2CCN(Cc3ccccc3)CC2)cc1,-19.8
6,CCCc1cc2c(cc1NS(=O)(=O)c1ccc(CCNC(C)=O)cc1)OCO2,-63
7,CCn1c(SCC(=O)N/N=C/C=C/c2ccccc2[N+](=O)[O-])nnc1-c1ccc(Cl)cc1,-15.6
8,CCCN(Cc1nnc(-c2cccs2)o1)C(=O)c1cccc(S(=O)(=O)N2CCOCC2)c1,-25.3
9,CC(CCc1ccccc1)NC(=S)NC1CCCCC1 (stereo not shown),12
10,C[C@H]1C=C(C(=O)NCc2ccccc2)O[C@@H](OCc2ccc(CO)cc2)C1,-10.5
11,COc1cccc(CNC(=O)CCC2CCCN(C/C=C/c3ccccc3OC)C2)c1 (stereo not shown),-68.5
12,COc1ccc(CC(=O)N/N=C/c2cc([N+](=O)[O-])cc(Br)c2O)cc1,6.88
13,O=C(CNc1cc(S(=O)(=O)N2CCCC2)ccc1OCC(F)(F)F)Nc1cc(Cl)cc(Cl)c1,6.5
14,CN1CCN(c2ccc(NC(=O)c3ccc(-c4ccc(Br)cc4)o3)cc2)CC1,0.645
15,Cc1cc(NC(=O)C2COc3ccccc3O2)no1 (stereo not shown),-0.48
16,N#Cc1cc2c(=O)n3ccccc3nc2n(-c2ccc(Cl)cc2)c1=O,5.19
17,Oc1c(Br)cc(Cl)cc1C=Nc1ccc(N2CCOCC2)cc1,19.6
18,Cc1ccc(C(=O)Nc2ccccc2N2CCOCC2)cc1S(=O)(=O)N1CCOCC1,-55.3
19,CN(Cc1ccccc1F)C(=O)c1ccc(NS(=O)(=O)c2ccc3[nH]c(=O)[nH]c3c2)cc1,6.14
20,COc1ccc(C(=O)CCN2CCCC(C)C2)cc1.Cl (stereo not shown),-26.2
21,O=C(CCC1CCCN(C(=O)c2ccncc2)C1)NCc1ccc(F)c(F)c1 (stereo not shown),-1.99
22,Cc1cccc(NS(=O)(=O)c2cccc(C(=O)N3CCCC3)c2)c1,4.7

row,SMILES,"hERG current change (%, negative = inhibition) at 10uM [%]"
1,Cc1cc(NC(=O)CN2C(=O)CC(c3ccco3)Sc3ccccc32)no1 (stereo not shown),-61.8
2,N#C/C(=C/c1cccc(O)c1)C(=O)NCc1ccc(Cl)cc1,31
3,Cc1ccc(-n2nnnc2SCC(=O)N2CCN(C(=O)c3ccco3)CC2)c(C)c1,-76
4,CN(C)CC/C=C1\c2cc(Cl)ccc2Sc2cc(F)c(F)cc21.Cl,1.25
5,CCN(CC)CC(=O)Nc1ccc(-c2nc3cc(NC(=O)CN(CC)CC)ccc3o2)cc1,-18.1
6,CN(C)CCCCOc1cccc(Br)c1.O=C(O)C(=O)O,-23.7
7,Cc1c(C(=O)NCCSCc2cccc(C(F)(F)F)c2)cnn1-c1ccc(Cl)cc1,-30.6
8,CN(C(=O)CSc1nc2cc(C(=O)O)ccc2c(=O)n1Cc1ccccc1)C1CCS(=O)(=O)C1 (stereo not shown),37.8
9,Cl.OC(COc1c(F)cc(Br)cc1F)CN1CCc2ccccc2C1 (stereo not shown),-72.2
10,Fc1ccc(Cn2nnnc2C(c2ccc(Cl)cc2)N2CC=C(c3ccc(F)cc3)CC2)cc1 (stereo not shown),10.1
11,CCc1ccc2[nH]c(=O)c(CN(CCN(C)C)C(=S)NCc3ccco3)cc2c1,-52
12,Cc1cccc(NC(=O)NNS(=O)(=O)c2ccc(F)cc2)c1,-1.81
13,COc1cc(C(CCN2CCCC(C)C2)c2c(OC)cc(OC)c3c(-c4ccccc4)cc(=O)oc23)cc(OC)c1OC (stereo not shown),-38.7
14,Cc1cccn2c(=O)c3cc(C(=O)NCCc4ccccc4)sc3nc12,-6.84
15,COc1ccc(-c2cc(-c3ccccc3)n3ncnc3n2)cc1,-60.9
16,CC(=O)c1c(C)[nH]c(C(=O)CN2CCN(S(=O)(=O)c3ccccc3[N+](=O)[O-])CC2)c1C,-6.62
17,CCOc1nc2ccccc2cc1C=O,-5.31
18,COc1cc(/C=N/NC(=O)[C@H](Cc2c[nH]c3ccccc23)NC(=O)OCC(C)C)cc([N+](=O)[O-])c1O,10.3
19,O=C1C=C(Nc2cccc(Cl)c2)CC(c2ccco2)C1 (stereo not shown),-4.15
20,Cc1ccc(C(=O)n2nc(-c3ccccc3)nc2NCc2ccco2)cc1,16
21,O=C(NCN1C(=O)C2C3C=CC(C3)C2C1=O)Nc1ccccn1 (stereo not shown),9.67
